Data as given in the supplement of paper PMC3334620.
The full ranking holds about 33,000 sequences; the median of “E-score (-0.5 to 0.5)” is about -0.035, and the highest 2% start at about 0.35. The list comes from a sample in which the highest values are over-represented; it also holds similar and randomly drawn sequences.

molecular target: T1, Pdr3 (UniProt P33200); test: PBM E-score (8-mer binding enrichment) (E-score (-0.5 to 0.5)); higher = stronger / more preferred TF binding; details: protein concentration: 200 nM; construct: GST-full length
T1 sequence: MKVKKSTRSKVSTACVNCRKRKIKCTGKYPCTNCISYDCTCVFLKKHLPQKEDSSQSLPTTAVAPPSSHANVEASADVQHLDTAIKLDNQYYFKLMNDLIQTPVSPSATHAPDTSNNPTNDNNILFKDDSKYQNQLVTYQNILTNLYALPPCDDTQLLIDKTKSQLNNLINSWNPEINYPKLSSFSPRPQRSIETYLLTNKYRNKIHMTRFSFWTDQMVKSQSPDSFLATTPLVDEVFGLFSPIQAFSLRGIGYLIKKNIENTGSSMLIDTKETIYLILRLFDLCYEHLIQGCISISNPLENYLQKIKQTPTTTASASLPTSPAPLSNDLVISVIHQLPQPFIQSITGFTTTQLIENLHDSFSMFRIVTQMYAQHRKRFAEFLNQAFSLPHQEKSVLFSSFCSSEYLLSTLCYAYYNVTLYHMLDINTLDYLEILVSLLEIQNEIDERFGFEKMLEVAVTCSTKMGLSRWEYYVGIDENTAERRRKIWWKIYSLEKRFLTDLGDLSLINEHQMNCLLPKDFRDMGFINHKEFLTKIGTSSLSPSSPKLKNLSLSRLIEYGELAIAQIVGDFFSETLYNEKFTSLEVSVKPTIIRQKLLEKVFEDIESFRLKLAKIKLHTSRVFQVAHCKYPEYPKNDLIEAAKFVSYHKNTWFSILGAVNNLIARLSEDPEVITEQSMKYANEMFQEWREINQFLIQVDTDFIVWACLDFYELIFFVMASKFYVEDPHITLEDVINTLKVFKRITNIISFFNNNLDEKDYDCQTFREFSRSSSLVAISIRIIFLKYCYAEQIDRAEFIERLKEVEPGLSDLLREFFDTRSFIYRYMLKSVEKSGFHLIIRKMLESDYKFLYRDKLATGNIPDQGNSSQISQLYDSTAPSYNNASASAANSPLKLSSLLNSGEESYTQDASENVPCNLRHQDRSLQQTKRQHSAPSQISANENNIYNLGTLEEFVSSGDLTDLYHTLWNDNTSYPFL
Summary of the method: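 Using PURExpress in vitro transcription/translation, GST-tagged yeast transcription factors were made in full-length or DNA-binding-domain form. These were applied at about 100-200 nM to double-stranded universal all-10-mer Agilent arrays, and bound protein was detected with fluorescent anti-GST. Scans were normalised with masliner before the Universal PBM Analysis Suite assigned E-scores to ungapped eight-base words pooled with their reverse complements.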

Sequence | PBM E-score
CGCTATCC | 0.158
CGCGGTAG | 0.282
CCTCGGCA | 0.238
GCGGGCAC | 0.216
ATGCCGCG | 0.346
ATCAGGAT | 0.113
CTCCTCAA | -0.152
CATCTCCG | 0.377
AATTCCCC | 0.203
AGCATAAG | -0.0742
TATCGGAA | 0.419
GGTCGGAC | 0.15
ATCTGGTC | -0.051
CACCCGCC | 0.332
GTCATCCA | -0.0723
GATCCCGC | 0.371
TACCCGAA | 0.198
GTCCCGCA | 0.229
CCCGCCGA | 0.305
AGGAATTA | -0.091
ATCGGATA | 0.325
CAGGAACC | -0.124
CGGATCAG | 0.334
GCCGGGCA | 0.282
CGCCCGGA | 0.396
ACCTCGGC | 0.307

Sequence | PBM E-score
ATGGTCCG | 0.387
CAAGGATC | -0.0745
AAGGTCAG | -0.201
CCGCGGCG | 0.477
ATGCTCTA | -0.211
GCGGAAAC | 0.415
CGCGTCCG | 0.272
ATACTCGC | 0.162
GCTTCCAA | -0.143
CCGGACAC | 0.366
CCGGGTGA | 0.404
AGGAATCA | -0.0475
ACGCCCGG | 0.311
CTGCGGTA | -0.0102
GCTCGGAA | 0.413
ACGCGGAT | 0.244
ACATCCCC | 0.245
GACCGGAC | 0.28
CGGCGCCA | 0.171
TTAGCGAA | 0.0125
TCCGCGCA | 0.397
ACTTTCCT | -0.151
ATCAGCGA | -0.0101
AATTTGTG | 0.159
AATAGCGT | 0.0358
CCGGATCG | 0.391

Sequence | PBM E-score
GAATAGGA | 0.0694
CCTAGTCG | -0.23
GCGTTCCC | 0.139
CGTTCCGA | 0.455
ACTACGGA | 0.362
ATAAGGTG | -0.0163
CGTTAGAG | -0.0371
ATGGCACG | 0.117
ATCCTGGC | -0.0357
CTCGGGAA | 0.301
ACTGGGCG | -0.018
GTCGGACA | 0.218
CCGGGGAC | 0.234
TCCACGCA | -0.174
AAGCCGGC | 0.366
GCCGGGGA | 0.2
CGGCCGGA | 0.396
GTGCGGAA | 0.366
GTCCGGAA | 0.457
CCATTCAG | 0.0183
AGGGGAAA | -0.0896
AACGGAAG | 0.423
CCGGAGTA | 0.367
CAGGAACA | -0.0115
AATTTTAG | -0.194
AGGCATTA | -0.12

Sequence | PBM E-score
CACGGATA | 0.373
AACCGGAG | 0.326
GGGCGTCA | 0.0172
CATTGCAC | -0.0987
ACGGGACC | 0.241
AAACCAGT | -0.227
CAGCCGGA | 0.398
ATATCCGG | 0.384
GGTTCTTA | -0.0791
CTCAACTA | -0.0622
AAACGGAT | 0.377
ATATTCCA | 0.128
CCACAGGA | -0.15
CAAGGAAG | -0.0209
CACAGAGG | -0.0837
CTAGGTGC | -0.121
AGTTCCTG | -0.0933
CGAAAAAG | 0.159
GAGTGATC | 0.0656
AACGGCTT | 0.0106
AGCCTTTA | -0.193
CTACAGCC | -0.129
CTCAGACC | -0.0888
CACCGGGG | 0.0593
GTCCCCGA | 0.166
ACTCCGTA | 0.13

Sequence | PBM E-score
CCGATCTA | 0.0827
AACCGGGA | 0.243
CGCGGGAC | 0.444
ACGCGGCC | 0.0489
ACGCGGTA | 0.0327
TCAACGAA | 0.0322
CCTCCGCG | 0.445
TCAGGAAA | -0.128
ACACGGAG | 0.284
CGGCAGCC | 0.358
CCCGTGGA | 0.395
GATCCCGA | 0.317
CAGTCTCG | -0.203
TACGGATA | 0.224
AATTCCGT | 0.449
ACTAGAGG | -0.161
GCCGCGCA | 0.188
AGCCGGTA | 0.199
CCGATCCC | 0.175
GGCGGACC | 0.357
GTCCCAAA | -0.154
AAGGAACC | 0.217
CGTGCTTA | 0.0586
GCGTAGTA | -0.095
CACCCCGG | 0.236
CGCCGGGC | 0.308

Sequence | PBM E-score
ATTTGACC | -0.0303
CTGTTCCC | 0.0618
CAGACGGG | 0.103
ACAGTGAC | 0.0756
CAACGGAG | 0.307
AGATAGGC | -0.16
GTTCGGCA | 0.054
CAGTCCCG | 0.273
ATACCGGA | 0.303
CTTGCCTC | 0.0139
CCGTTCCA | 0.207
GCTCCGGA | 0.461
ACATTCCT | -0.0606
CCTTCCTC | -0.201
AGGGAAAT | -0.115
CAATAGAG | -0.166
AACCTTTG | -0.165
AAGGCTTG | -0.0886
TTCCGAAA | 0.41
TAAATTAA | 0.0873
ACCCGGAG | 0.38
CTTCATCC | -0.00929
CGCGAGGA | 0.135
CAAACGGG | 0.184
TATCGCGA | 0.258
ACGGCACC | -0.0873

Sequence | PBM E-score
CGGATCCC | 0.374
ACTTTGCA | 0.00219
ATTCCGTG | 0.467
ATCGCGGG | 0.186
CTAGGAAG | -0.214
CCGGGAGC | 0.306
ACTACGGG | 0.118
ACCGGGGC | 0.224
ATGAAGCA | -0.152
ACGGACGA | 0.304
ACCATGGA | -0.151
ACACGGAA | 0.438
CTGCCGGA | 0.32
CGCGGGGC | 0.304
GCCAGTAC | -0.0709
AAAGTTAC | -0.127
AGTCAAAA | -0.104
GACCTATA | 0.0796
AGCATTTG | -0.0766
AGGGTCAA | -0.0253
